Results filed as inconclusive are left out. Entries that show only a call come without a potency. Active and inactive are the calls of the source. Calls follow the shape of the dose curve; as a rule, active = well fitted cell-killing curve with a large enough effect; inconclusive = small, poorly fitted or top-dose-only effect; inactive = flat fitted curve, though single readings scatter.
Assay: Cell Viability - Renal Proximal Tubule (AID 545); also: nearly all actives have a fitted effect of over 40% in size
Details: renal proximal tubule cells viability; series mostly up to 91.7 µM
Excerpt: NIH Chemical Genomics Center [NCGC]
NIH Molecular Libraries Screening Centers Network [MLSCN]
National Institutes of Environmental Health Sciences [NIEHS]
National Toxicology Program [NTP]
We have developed a 1536-well cell-based assay for quantitative high throughput screening (qHTS) against a number of cell lines to determine in vitro cytotoxicity of small molecules. This particular assay uses the renal proximal tubule cells which are derived from normal kidney cells freshly isolated from rat.
NCGC Assay Protocol Summary:
The CellTiter-Glo luminescent cell viability assay (Promega) is a homogeneous method to measure the number of viable cells in culture. The end point readout of this assay is based on quantitation of intracellular ATP, an indicator of metabolic activity, using the luciferase reaction. Luciferase catalyzes the oxidation of beetle Luciferin to oxyluciferin and light in the presence of ATP. The luminescent signal is proportional to amount of ATP present.
Using the CellTiter-Glo luminescent cell viability assay, the amount of cellular ATP was measured in the renal proximal tubule cells with complete culture medium following compound treatment for 40 hours. The assay was performed in opaque white Kalypsys 1536-well plates. In the screen, tamoxifen and doxorubicin were used as positive controls. Library compounds were measured for their ability to cause acute toxicity in the cell line, as reflected by a decrease in intracellular ATP levels, in a concentration-dependent manner. […] AC50 values were determined from concentration-response data modeled with the standard Hill equation.
qHTS protocol for CellTiter Glo renal proximal tubule cell assay
[Step] [Parameter] [Value] [Description]
1. Reagent; 5 uL; 1000 renal proximal tubule cells/well
2. Time; 5 hr; 37 °C incubation
4. Controls; 23 nL; Tamoxifen 0.34 uM to 100 uM & Doxorubicin 0.02 nM to 100 uM
5. Time; 40 hr; 37 °C incubation
6. Reagent; 5 uL; CellTiter Glo reagent
7. Time; 20 min; Room Temperature
8. Detection; Luminescence; Viewlux plate reader
Keywords: cell viability, cytotoxicity, renal proximal tubule cells, luminescence, NTPHTS, NTPHTS_NCGC, NIEHS, EPA, DSSTox, MLSMR, MLSCN, NIH Roadmap, qHTS, NCGC
Potency is read from the fitted curve at half-maximal effect.

Row | SMILES | Potency
1 | CN(C)NC(=O)CCC(=O)O | inactive
2 | C=CC(=O)NCNC(=O)C=C | inactive
3 | Nc1ccc([N+](=O)[O-])cc1 | inactive
4 | Cc1cc(O)ccc1Cl | inactive
5 | Nc1ccc(Cl)cc1N | inactive
6 | Nc1ccc(Cl)cc1 | inactive
7 | c1cc2ccc3cccc4ccc(c1)c2c34 | inactive
8 | CCCCCCCCc1ccc(O)cc1 | inactive
9 | CCOP(=O)(NC(C)C)Oc1ccc(SC)c(C)c1 (stereo not given) | inactive
10 | O=[N+]([O-])c1c(Cl)c(Cl)cc(Cl)c1Cl | inactive
11 | CC(=O)[O][Hg][c]1ccccc1 | 631 nM (active)
12 | Nc1ccc(Sc2ccc(N)cc2)cc1 | inactive
13 | C1CCC(NC2CCCCC2)CC1 | inactive
14 | CCOCCOC(C)=O | inactive
15 | CN(C)[C@@H]1C(=O)C(C(N)=O)=C(O)[C@@]2(O)C(=O)C3=C(O)c4c(O)cccc4[C@@](C)(O)[C@H]3[C@H](O)[C@@H]12 | inactive
16 | CCCCOC(=O)c1ccccc1C(=O)OCc1ccccc1 | inactive
17 | O=[N+]([O-])c1c2ccccc2cc2ccccc12 | inactive
18 | CC(C)(O)C(=O)Nc1ccc([N+](=O)[O-])c(C(F)(F)F)c1 | inactive
19 | O=S(=O)(c1ccc(Cl)cc1)c1ccc(Cl)cc1 | inactive
20 | COC(C)(C)CCCC(C)C/C=C/C(C)=C/C(=O)OC(C)C (stereo not given) | inactive
21 | O=C(O)C(Cl)Cl | inactive
22 | O=[N+]([O-])c1cc([N+](=O)[O-])c2ccccc2c1 | inactive
23 | CCCCC(CC)COC(=O)c1ccccc1C(=O)OCC(CC)CCCC (stereo not given) | inactive
24 | OCCCBr | inactive
25 | O=C(O)COc1ccccc1 | inactive

From PubChem BioAssay (NCATS)
